TWEAK-Fn14 inh: inhibitors of TWEAK-Fn14 interaction signaling. TWEAK-stimulated Fn14 reporter cells, luciferase luminescence, 8 h. inhibition, % at 10 µM. actives 2% (n = 360,000). AID 1159606; in the data active = inhibition above about 50%
LGR2 inh: inhibitors of bursicon-induced Drosophila LGR2 receptor cAMP signaling. AID 720647. inhibition, % at 9.99 µM. HEK293 LGR2, CRE-luciferase, bursicon-stimulated, 4 h. actives 0.35% (n = 380,000);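 active = drop in luminescence signal, shown as inhibition above about 50% in the replicate tests, limit read from the data, passing the limit was not always enough; inconclusive = probably only some replicates passing the limit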;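 also: agonist challenge used bursicon conditioned medium at about half maximal strength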
EWS-Fli block: blocks EWS/Fli oncoprotein-driven transcription; A673 NR0B1-luciferase reporter, viability-normalised; inhibition, % at 12.6 µM; actives 0.67% (n = 350,000); AID 651661;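 active = mean inhibition of at least 50% after viability correction, with every replicate also passing that limit; inconclusive = mean reaches 50% but only one of two replicates passes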;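 also: firefly luciferase signal divided by Alamar Blue viability fluorescence both relative to DMSO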
TROY NFkB inh: blocks TROY-dependent signaling in reporter cells; AID 1347056; Q293 LMP1-TROYcd NF-kB luciferase reporter, 4 h; actives 0.98% (n = 360,000); inhibition, % at 10 µM;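 active = compounds whose plate-normalised and pattern-corrected inhibition of the luciferase reporter signal at the single screening dose is 50% or more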
PAX8 reporter: inhibitors of PAX8 transcriptional activity in RMG-I cells; RMG-I TPO-luciferase reporter, SteadyGlo, 24 h; actives 1.2% (n = 360,000); AID 652154; inhibition, % at 12.6 µM;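 active = mean replicate inhibition at least 60% with every replicate also reaching 60%; inconclusive = only one of the two criteria is met; inactive = mean below 60% and not all replicates reaching 60%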;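 also: luciferase light reporting Pax8 driven TPO promoter activity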
Of the large screens only hits and unclear results are named; the others gave an inactive call; ! = not confirmed by another sample. Most compounds without a hit are left out; they make up all but 2.8% or so of the library.

CCCN1C[C@H](C)[C@H](OC)CN(C)C(=O)c2ccc(NC(=O)Nc3ccccc3F)cc2OC[C@@H]1C	none (no result: TWEAK-Fn14 inh, TROY NFkB inh)
O=C(C[C@@H]1C=C[C@H](NC(=O)C2CC2)[C@H](CO)O1)NCCCN1CCOCC1	none (no result: TWEAK-Fn14 inh, TROY NFkB inh)
CC(C)(C)OC(=O)N1CCCC1C(=O)NCCc1ccccc1 (configuration not stated)	TWEAK-Fn14 inh 79 (no result: LGR2 inh, EWS-Fli block, TROY NFkB inh, PAX8 reporter)
O=C(Cc1ccccn1)N1[C@@H](CO)[C@@H]2c3ccccc3NC[C@@H]21	none (no result: TWEAK-Fn14 inh, TROY NFkB inh)
O=C(CSc1nnnn1-c1ccccc1)NC(=O)Nc1ccc2c(c1)OCCO2	none (no result: LGR2 inh, EWS-Fli block)
Cc1cccc(NC(=O)C2CCN(S(=O)(=O)c3c(C)noc3/C=C/c3ccco3)CC2)n1	PAX8 reporter 62 (no result: EWS-Fli block)
CCC(=O)Nc1nc2ccc3sc(C)nc3c2s1	TWEAK-Fn14 inh 68.6
CC1=C(CC(=O)c2ccccc2)C(=O)c2ccccc2C1=O	TWEAK-Fn14 inh 54, TROY NFkB inh 68 (no result: LGR2 inh, EWS-Fli block)
CO[C@@H]1CN(C)C(=O)c2cc(NC(=O)CC(F)(F)F)ccc2OC[C@H](C)N(C(=O)c2ccccc2F)C[C@@H]1C	none (no result: TWEAK-Fn14 inh, TROY NFkB inh)
NC(=S)N=Nc1c(O)n(Cc2ccccc2)c2ccccc12	none
Clc1ccccc1-c1ncnc2ccc(Br)cc12	none
C/C(=N\Nc1ccc([N+](=O)[O-])cc1)c1ccc(C#N)cc1	none
CCCc1n[nH]c2c1C(=O)CC(C)(C)C2	none (no result: LGR2 inh, EWS-Fli block, PAX8 reporter)
COc1ccc(CN(C)C[C@H]2OCCCC[C@H](C)Oc3ccc(NC(=O)Nc4ccc(C(F)(F)F)cc4)cc3C(=O)N([C@@H](C)CO)C[C@@H]2C)cc1	EWS-Fli block 71, PAX8 reporter 106 (no result: TWEAK-Fn14 inh, LGR2 inh, TROY NFkB inh)
C[C@@H]1CN([C@H](C)CO)C(=O)c2cc(-c3cncnc3)cnc2O[C@@H]1CN(C)C(=O)c1ccccc1F	none (no result: TWEAK-Fn14 inh, TROY NFkB inh, PAX8 reporter)
COc1ccc(-c2csc(NC(=O)c3ccc(OCC(=O)N4CCOCC4)c(OC)c3)n2)cc1OC	TWEAK-Fn14 inh 81.5, TROY NFkB inh 70.8 (no result: LGR2 inh)
Cc1ccccc1OCC(=O)NNC(=O)C1CCN(c2ncnc3sc(C)c(C)c23)CC1	TROY NFkB inh 53.0
CC(C)C[C@@H](CN1CCC[C@@H]1CN1C(=O)C(=O)NC[C@@H]1Cc1ccccc1)N1C[C@H](Cc2ccc(O)cc2)N(CC2CCCCC2)C(=O)C1=O	none
CCN(CC)c1ccc(NC2=C(Cl)C(=O)c3ccccc3C2=O)cc1	TWEAK-Fn14 inh 57.5 (no result: LGR2 inh, EWS-Fli block, PAX8 reporter)
C[C@H](CO)N1C[C@H](C)[C@@H](CN(C)Cc2ccc(C(F)(F)F)cc2)OCCCC[C@H](C)Oc2ccc(NC(=O)c3ccccc3)cc2C1=O	PAX8 reporter 67 (no result: TWEAK-Fn14 inh, TROY NFkB inh)
O=C(C[C@H]1C[C@H]2c3cc(NC(=O)CC4CC4)ccc3O[C@H]2[C@H](CO)O1)NCc1ccncc1	none (no result: TWEAK-Fn14 inh, TROY NFkB inh)
CC(C)C[C@@H](CN1CCC[C@H]1CN1C(=O)C(=O)NC[C@@H]1Cc1ccccc1)N1C[C@H](Cc2ccc(O)cc2)N(CC2CCCCCC2)C(=O)C1=O	PAX8 reporter 68.4
Brc1ccc(-c2nnc(-c3ccccc3Br)o2)cc1	none (no result: LGR2 inh, EWS-Fli block, PAX8 reporter)
Oc1ccc(C[C@H]2CNC(=S)N2CC2CCCN2C[C@H](Cc2ccccc2)N2C[C@H](Cc3ccc(O)cc3)N(CCc3ccccc3)C2=S)cc1 (some centres not stated)	TWEAK-Fn14 inh 58.1, PAX8 reporter 91.2
COC(=O)C1=C(C)N(Cc2cccc(C(F)(F)F)c2)C(=NCc2ccc3c(c2)OCO3)NC1c1cccc(F)c1 (configuration not stated)	PAX8 reporter 65.0 (no result: TWEAK-Fn14 inh, TROY NFkB inh)
Clc1cccc(Cc2c(-c3ccco3)nc3ccc(Cl)cn23)c1	TWEAK-Fn14 inh 64
COc1ccc(CN2C[C@H](C)[C@@H](OC)CN(C)C(=O)c3cc(NC(=O)C4CC4)ccc3OC[C@@H]2C)cc1	none (no result: TWEAK-Fn14 inh, TROY NFkB inh, PAX8 reporter)
CCCCC(=O)NC(c1cccs1)c1cc(Cl)c2cccnc2c1O (configuration not stated)	PAX8 reporter inconclusive
Oc1ccc(-c2csc(Nc3ccc4c(c3)OCO4)n2)c(O)c1	none
COc1cccc(C(C)(O)c2nc(-c3cccc(C#N)c3)cs2)c1 (configuration not stated)	TWEAK-Fn14 inh 52
CCOc1ccccc1-n1nnnc1SCC(=O)NC(=O)Nc1ccc2c(c1)OCCO2	TWEAK-Fn14 inh 70 (no result: LGR2 inh, EWS-Fli block, PAX8 reporter)
C/C=C/c1ccc([C@@H]2[C@H](CN(C)S(=O)(=O)c3ccccc3)N[C@@H]2CO)cc1	none (no result: TWEAK-Fn14 inh, TROY NFkB inh)
COc1ccc(-c2cnc(SCC(=O)Nc3ccc4c(c3)OCO4)n2Cc2ccco2)cc1	none (no result: LGR2 inh, EWS-Fli block)
O=C(COC(=O)c1ccccc1-n1cnnn1)c1ccc(F)cc1	TWEAK-Fn14 inh 52.8, TROY NFkB inh 64.1
CCc1ccc(S(=O)(=O)/N=C2/C=C(Sc3ncn[nH]3)C(=O)c3ccccc32)cc1	TWEAK-Fn14 inh 96, TROY NFkB inh 60 (no result: LGR2 inh, EWS-Fli block, PAX8 reporter)
CCC(=O)NC(c1ccc(Cl)cc1Cl)c1ccc2cccnc2c1O (configuration not stated)	PAX8 reporter 66
C[C@@H]1CCCCO[C@H](CN(C)Cc2ccc(C(F)(F)F)cc2)[C@H](C)CN([C@H](C)CO)C(=O)c2cc(NC(=O)Nc3ccc4c(c3)OCO4)ccc2O1	PAX8 reporter 67 (no result: TWEAK-Fn14 inh, TROY NFkB inh)
COc1ccc(-c2cn(CC[C@H]3CC[C@H](NC(=O)Cc4ccccn4)[C@H](CO)O3)nn2)cc1	none (no result: TWEAK-Fn14 inh, TROY NFkB inh)
O=C(Cc1ccccc1F)Nc1nc(-c2ccc(F)cc2)cs1	TWEAK-Fn14 inh 52, TROY NFkB inh 58
Cc1onc(-c2c(F)cccc2Cl)c1C(=O)OCC(=O)NCc1ccco1	TROY NFkB inh 54 (no result: LGR2 inh, EWS-Fli block, PAX8 reporter)
C[C@@H]1CN([C@@H](C)CO)C(=O)c2cc(NC(=O)c3ccncc3)ccc2O[C@@H](C)CCCCO[C@@H]1CN(C)Cc1ccc(C(F)(F)F)cc1	none (no result: TWEAK-Fn14 inh, TROY NFkB inh)
C[C@H](CO)N1C[C@H](C)[C@@H](CN(C)C(=O)Nc2ccc(F)cc2)Oc2ccc(NC(=O)Cc3ccccc3)cc2CC1=O	none (no result: TWEAK-Fn14 inh, TROY NFkB inh)
O=C1[C@H]2[C@@H](c3ccc(C(F)(F)F)cc3)N[C@]3(CCCN(Cc4ccc(F)cc4)C3=O)[C@H]2C(=O)N1Cc1ccccc1	TWEAK-Fn14 inh 95
Cc1ccc(NC(=O)c2cc3ccccc3oc2=O)cc1S(=O)(=O)N(C)C	TWEAK-Fn14 inh 102.0, TROY NFkB inh 90.3 (no result: LGR2 inh, EWS-Fli block, PAX8 reporter)
O=C(c1ccco1)N1N=C(c2ccc(Cl)cc2)CC1(O)C(F)(F)F (configuration not stated)	none
C/C1=C\CCC2C(/C=C(\C)CC1)OC(=O)C2CN1CCCCC1 (configuration not stated)	PAX8 reporter 68
CCc1nnc(NC(=O)CCC(=O)N2CCN(Cc3ccccc3)CC2)s1	none (no result: LGR2 inh, EWS-Fli block, PAX8 reporter)
COc1ccc(C(=O)Oc2c(C)occc2=O)cc1OC	none (no result: LGR2 inh, EWS-Fli block, PAX8 reporter)
COc1ccc(C2=NO[C@@H]3C(=O)N(C4CCCCC4)C(=O)[C@H]23)cc1OC	none (no result: LGR2 inh, EWS-Fli block, PAX8 reporter)
COc1ccc(OC)c(-c2c3cc(O)c(=O)cc-3oc3cc(O)c(O)cc23)c1	TWEAK-Fn14 inh 73.7 (no result: LGR2 inh, EWS-Fli block, PAX8 reporter)
NS(=O)(=O)c1ccc(CCNc2nn3c(-c4cccc(OC(F)(F)F)c4)cnc3s2)cc1	TWEAK-Fn14 inh 93.9, TROY NFkB inh 72.0, PAX8 reporter inconclusive
COc1ccc(C(C)(O)c2nc(-c3ccc(F)cc3OC)cs2)cc1 (configuration not stated)	EWS-Fli block 58
O=C1NC[C@H](c2ccccc2)OC(=O)[C@@H](Cc2ccc(F)cc2)C/C=C\C[C@H]1CC(=O)N(CCO)Cc1ccccc1	LGR2 inh 60.9, PAX8 reporter 85.9
C[C@@H]1CN([C@H](C)CO)C(=O)c2cc(C#CCN(C)C)cnc2O[C@@H]1CN(C)C(=O)Nc1cccc(F)c1	none (no result: TWEAK-Fn14 inh, TROY NFkB inh, PAX8 reporter)
